Activity calls are given as the source filed them. Rule for the calls: active = hit-call score of the fitted dose curve at least 0.9, where 1 is the maximum; inactive = score below 0.9.
Key:
[1] = ATG_CRE_CIS: Attagene CIS-FACTORIAL HepG2 Assay for human cAMP Responsive Element (CRE) binding protein 3 (AID 2282926); conditions: HepG2 CRE cis-reporter, Attagene multiplexed mRNA; actives raise or lower the signal
Method in brief: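 HepG2 cells transiently transfected with cis-element-driven multiple reporter transcription units; CRE reporter mRNA measured 24 h after dosing by RT-PCR, 6-FAM labelling, HpaI digestion and capillary electrophoresis. Bidirectional fit versus DMSO baseline.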

[2] = target: CCAAT/enhancer-binding protein beta (Homo sapiens) (UniProt P17676); assay: ATG_C_EBP_CIS: Attagene CIS-FACTORIAL HepG2 Assay for human CCAAT/Enhancer Binding Protein (C/EBP) beta (AID 2282927); conditions: HepG2 Attagene cis-factorial transcription factor reporter; actives raise or lower the signal
Method in brief: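 Chemical-treated HepG2 cells (24 h) bearing cis-regulated reporter constructs were processed for total RNA, then reverse transcription, PCR amplification, fluorescent primer extension and fragment analysis; gain- and loss-of-signal were fitted against DMSO.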

[3] = ATG_CMV_CIS: Attagene CIS-FACTORIAL HepG2 Assay for human CMV (Internal Marker) (AID 2282928); conditions: HepG2 CMV promoter reporter, transcription factor profiling; actives raise or lower the signal;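 note: endpoint acts as a background internal control marker rather than a target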
Method in brief: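 CMV internal-marker background readout in transiently transfected HepG2 cells bearing cis-regulated reporter units. Reporter mRNA is measured 24 h after dosing by RT-PCR and capillary electrophoresis, with bidirectional fitting against DMSO.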

[4] = ATG_DR4_LXR_CIS: Attagene CIS-FACTORIAL HepG2 Assay for human Liver X Receptor (LXR), DR4 submotif (AID 2282929); conditions: HepG2 Attagene DR4 cis-reporter, mRNA transcription; actives raise or lower the signal
Method in brief: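 Endogenous factor activity at a DR4 cis-element is read as reporter mRNA in transiently transfected HepG2 cells. Exposure lasts 24 h; transcripts are amplified, fluorescently labelled and sized by capillary electrophoresis, with DMSO as baseline.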

[5] = target: Aryl hydrocarbon receptor (Homo sapiens) (UniProt P35869); assay: ATG_Ahr_CIS: Attagene CIS-FACTORIAL HepG2 Assay for human Aryl Hydrocarbon Receptor (Ahr) (AID 2282930); conditions: HepG2 AhR cis-factorial reporter transcription; actives raise or lower the signal
Method in brief: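 Following 24 h of chemical dosing, transfected HepG2 liver cells with cis-driven reporter units were lysed for RNA; reporter mRNA was quantified via RT-PCR and capillary electrophoresis, and responses fitted bidirectionally from DMSO.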

[6] = ATG_AP_1_CIS: Attagene CIS-FACTORIAL HepG2 Assay for human Activator Protein 1 (AP-1) (AID 2282931); conditions: HepG2 Attagene cis-factorial AP-1 reporter mRNA; actives raise or lower the signal
Method in brief: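 Fluorescence of labelled PCR fragments separated by capillary electrophoresis gives reporter mRNA levels. HepG2 with transfected cis-regulated reporter units, 24 h exposure; DMSO serves as baseline for bidirectional curve fits.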

[7] = ATG_AP_2_CIS: Attagene CIS-FACTORIAL HepG2 Assay for human Activator Protein 2 (AP-2) (AID 2282932); conditions: HepG2 AP-2 cis-reporter, Attagene transcription factor profiling; actives raise or lower the signal
Method in brief: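 HepG2 cells were transiently transfected with multiple cis-promoter reporter transcription units and dosed for 24 h. Reporter mRNA was measured by RT-PCR with capillary electrophoresis fluorescence; bidirectional fits relative to DMSO baseline.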

[8] = ATG_BRE_CIS: Attagene CIS-FACTORIAL HepG2 Assay for human Bone Morphogenetic Protein (BMP) Response Element (BRE) (AID 2282933); conditions: HepG2 BMP response element reporter, Attagene transcription factor profiling; actives raise or lower the signal
Method in brief: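 Transient MRTU transfection of human HepG2 liver cells; 24 h compound treatment; total RNA isolated, reverse-transcribed, PCR-amplified, 6-FAM labelled, HpaI-cut, capillary electrophoresis. DMSO = negative control/baseline, bidirectional fit.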

[9] = target: Retinoic acid receptor alpha (Homo sapiens) (UniProt P10276); assay: ATG_DR5_RAR_CIS: Attagene CIS-FACTORIAL HepG2 Assay for human Retinoic Acid Receptor Alpha (RARE), DR5 submotif (AID 2282934); conditions: HepG2 Attagene cis-factorial RARE DR5 reporter, mRNA; actives raise or lower the signal;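 for AC50: reporter responds to endogenous RAR alpha beta and gamma in HepG2 not RARA alone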
Method in brief: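 Transfected HepG2 reporter cells are exposed to chemicals for 24 h. Then RNA is extracted and the DR5 element reporter transcript is measured by RT-PCR and capillary electrophoresis, with bidirectional curve fitting relative to DMSO.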

[10] = target: Transcription factor E2F1 (Homo sapiens) (UniProt Q01094); assay: ATG_E2F_CIS: Attagene CIS-FACTORIAL HepG2 Assay for human E2F Transcription Factor 1 (AID 2282935); conditions: HepG2 Attagene cis-reporter, E2F reporter RNA transcripts; actives raise or lower the signal
Method in brief: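 HepG2 cells transiently transfected with multiplexed cis-element reporter units, dosed for 24 h. Reporter mRNA measured by RT-PCR, 6-FAM primer-extension labeling, HpaI digestion and capillary electrophoresis; bidirectional fit versus DMSO baseline.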

Chain of Aryl hydrocarbon receptor (Homo sapiens) (P35869 whole entry, looked up): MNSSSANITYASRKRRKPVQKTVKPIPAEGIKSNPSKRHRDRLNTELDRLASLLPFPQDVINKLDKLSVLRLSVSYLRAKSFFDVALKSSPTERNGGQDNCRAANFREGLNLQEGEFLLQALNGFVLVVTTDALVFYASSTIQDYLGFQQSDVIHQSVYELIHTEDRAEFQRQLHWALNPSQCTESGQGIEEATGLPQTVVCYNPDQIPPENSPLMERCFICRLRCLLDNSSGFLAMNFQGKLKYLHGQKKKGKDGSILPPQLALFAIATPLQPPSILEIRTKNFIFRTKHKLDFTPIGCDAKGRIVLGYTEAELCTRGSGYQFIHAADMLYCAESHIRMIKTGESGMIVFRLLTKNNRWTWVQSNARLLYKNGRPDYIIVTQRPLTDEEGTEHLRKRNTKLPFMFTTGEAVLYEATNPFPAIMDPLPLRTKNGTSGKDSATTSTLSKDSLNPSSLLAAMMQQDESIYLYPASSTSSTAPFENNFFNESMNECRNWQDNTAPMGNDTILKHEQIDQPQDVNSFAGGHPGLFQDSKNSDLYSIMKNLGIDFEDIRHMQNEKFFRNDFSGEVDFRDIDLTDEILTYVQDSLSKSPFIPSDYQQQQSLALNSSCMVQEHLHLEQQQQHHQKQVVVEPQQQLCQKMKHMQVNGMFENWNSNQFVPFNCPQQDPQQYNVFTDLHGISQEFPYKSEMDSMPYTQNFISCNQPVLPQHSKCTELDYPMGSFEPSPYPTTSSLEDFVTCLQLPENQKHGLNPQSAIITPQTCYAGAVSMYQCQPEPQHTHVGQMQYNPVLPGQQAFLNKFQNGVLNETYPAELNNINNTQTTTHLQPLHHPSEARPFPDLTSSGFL
Chain of CCAAT/enhancer-binding protein beta (Homo sapiens) (P17676 whole entry, looked up, the tested form may be a part): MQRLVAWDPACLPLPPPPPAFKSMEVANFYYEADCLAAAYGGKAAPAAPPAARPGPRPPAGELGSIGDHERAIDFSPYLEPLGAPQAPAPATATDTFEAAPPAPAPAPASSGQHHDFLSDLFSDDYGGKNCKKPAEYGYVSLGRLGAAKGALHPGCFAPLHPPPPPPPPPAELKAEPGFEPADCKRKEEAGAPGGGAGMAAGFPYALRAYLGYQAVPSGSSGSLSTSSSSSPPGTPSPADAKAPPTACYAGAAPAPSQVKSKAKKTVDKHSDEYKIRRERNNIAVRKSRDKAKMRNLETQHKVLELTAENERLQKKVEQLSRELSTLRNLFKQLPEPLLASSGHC
Chain of Transcription factor E2F1 (Homo sapiens) (Q01094 whole entry, looked up): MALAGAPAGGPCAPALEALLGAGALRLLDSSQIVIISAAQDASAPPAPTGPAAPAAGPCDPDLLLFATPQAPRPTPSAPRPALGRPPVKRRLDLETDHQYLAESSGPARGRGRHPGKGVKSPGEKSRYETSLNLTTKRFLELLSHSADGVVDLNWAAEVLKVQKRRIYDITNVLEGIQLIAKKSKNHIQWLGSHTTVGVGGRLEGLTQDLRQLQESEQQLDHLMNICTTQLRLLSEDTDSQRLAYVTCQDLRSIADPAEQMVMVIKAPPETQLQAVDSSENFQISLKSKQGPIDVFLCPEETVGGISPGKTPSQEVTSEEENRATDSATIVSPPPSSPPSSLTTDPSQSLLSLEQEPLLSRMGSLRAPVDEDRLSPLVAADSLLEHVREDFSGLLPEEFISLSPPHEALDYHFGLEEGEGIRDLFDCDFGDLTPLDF
Chain of Retinoic acid receptor alpha (Homo sapiens) (P10276 whole entry, looked up): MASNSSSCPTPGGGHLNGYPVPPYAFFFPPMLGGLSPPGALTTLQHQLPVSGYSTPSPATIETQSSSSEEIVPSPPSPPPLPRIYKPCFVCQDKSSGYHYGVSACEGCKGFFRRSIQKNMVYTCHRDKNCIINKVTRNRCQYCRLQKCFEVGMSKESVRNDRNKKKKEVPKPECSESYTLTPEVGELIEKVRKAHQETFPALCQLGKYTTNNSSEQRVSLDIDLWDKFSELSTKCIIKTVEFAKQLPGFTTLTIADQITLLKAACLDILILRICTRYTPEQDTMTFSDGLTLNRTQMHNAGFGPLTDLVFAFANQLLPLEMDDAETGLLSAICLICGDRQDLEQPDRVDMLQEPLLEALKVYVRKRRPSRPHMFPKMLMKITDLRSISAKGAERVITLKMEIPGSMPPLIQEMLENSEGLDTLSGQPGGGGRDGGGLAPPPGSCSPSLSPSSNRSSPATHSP

| Structure (SMILES) | outcome [1] | outcome [2] | AC50 [3] | AC50 [4] | outcome [5] | AC50 [6] | outcome [7] | outcome [8] | outcome [9] | outcome [10] | AC50 [1] | outcome [4] | outcome [6] | AC50 [8] | AC50 [10] | outcome [3] | AC50 [5] | AC50 [9] | AC50 [2] |
| --- | --- | --- | --- | --- | --- | --- | --- | --- | --- | --- | --- | --- | --- | --- | --- | --- | --- | --- | --- |
| C1=CCCC=CCCC=CCC1 | inactive | inactive | 135 µM (active) | 100 µM (active) | inactive | 161 µM (active) | inactive | inactive | inactive | inactive |  |  |  |  |  |  |  |  |  |
| Fc1ccccc1[C@@H](F)COC1CCC(Nc2ncnc3[nH]ncc23)CC1 (stereo partly specified) |  | inactive | 24.4 µM (active) |  | inactive |  | inactive |  | inactive |  | 25.5 µM (active) | inactive | inactive | 24.6 µM (active) | 25.6 µM (active) |  |  |  |  |
| COCCOCCOCCOC | inactive | inactive |  |  | inactive |  | inactive | inactive | inactive | inactive |  | inactive | inactive |  |  | inactive |  |  |  |
| C1N2CN3CN1CN(C2)C3 | inactive | inactive |  |  |  |  | inactive | inactive | inactive | inactive |  | inactive | inactive |  |  | inactive |  |  |  |
| O=C(O)c1cccc(Oc2ccccc2)c1 | inactive | inactive |  |  | inactive |  | inactive | inactive | inactive | inactive |  | inactive | inactive |  |  | inactive |  |  |  |
| O=C1CCC(N2C(=O)c3ccccc3C2=O)C(=O)N1 (stereo unspecified) | inactive | inactive |  |  | inactive |  | inactive | inactive | inactive | inactive |  | inactive | inactive |  |  | inactive |  |  |  |
| CC(C)CCCCCCCOC(=O)CCCCC(=O)OCCCCCCCC(C)C | inactive | inactive |  |  |  |  | inactive | inactive |  | inactive |  | inactive | inactive |  |  | inactive | 64.9 µM (active) | 18 µM (active) |  |
| Cn1c(=O)cc(Oc2ccc(F)cc2F)c2cnc(NCC(C)(C)O)nc21 | inactive | inactive |  |  | inactive |  | inactive | inactive |  | inactive |  | inactive | inactive |  |  | inactive |  |  |  |
| CN(C)c1ccc(Cc2ccc(N(C)C)cc2)cc1 | inactive | inactive | 70.4 µM (active) |  |  | 65 µM (active) | inactive |  | inactive | inactive |  | inactive |  | 61.9 µM (active) |  |  |  |  |  |
| CC(C)c1cccc(C(C)C)c1N1C(=O)c2ccc(O)cc2C1=O |  | inactive |  | 12.1 µM (active) | inactive | 24.1 µM (active) | inactive | inactive |  | inactive | 56 µM (active) |  |  |  |  | inactive |  | 5.9 µM (active) |  |
| O=C(O)c1cc(N=Nc2ccc(S(=O)(=O)Nc3ccccn3)cc2)ccc1O | inactive | inactive |  |  | inactive |  | inactive | inactive | inactive | inactive |  | inactive | inactive |  |  | inactive |  |  |  |
| COC(=O)c1ccccc1O | inactive | inactive |  | 26.1 µM (active) | inactive |  | inactive | inactive | inactive | inactive |  |  | inactive |  |  | inactive |  |  |  |
| CCNc1ccccc1 | inactive | inactive |  |  | inactive |  | inactive | inactive | inactive | inactive |  | inactive | inactive |  |  | inactive |  |  |  |
| CCN(C(=O)c1cc(C)cc(OC[C@H](C)Nc2ccncc2)c1)C(C)C | inactive | inactive |  | 67.5 µM (active) | inactive |  | inactive | inactive | inactive | inactive |  |  | inactive |  |  | inactive |  |  |  |
| Cc1ccc(O)cc1 | inactive | inactive |  |  | inactive |  | inactive | inactive | inactive | inactive |  | inactive | inactive |  |  | inactive |  |  |  |
| CCOC(=O)c1ccc(C2CCC(NC[C@H](O)COc3ccc(O)c(NS(C)(=O)=O)c3)CC2)cc1 (stereo partly specified) |  |  |  | 60 µM (active) | inactive | 51.5 µM (active) | inactive | inactive |  | inactive | 51.8 µM (active) |  |  |  |  | inactive |  | 51.4 µM (active) | 51.1 µM (active) |
| CC(=O)c1ccc2c(c1)[C@H](NC(=O)c1ccc(F)cc1)[C@@H](O)C(C)(C)O2 | inactive | inactive |  |  | inactive |  | inactive | inactive | inactive | inactive |  | inactive | inactive |  |  | inactive |  |  |  |
| CC(C)CCO | inactive | inactive |  |  | inactive |  | inactive | inactive | inactive | inactive |  | inactive | inactive |  |  | inactive |  |  |  |
| CCCCC(CC)COC(=O)CCCCCCCCC(=O)OCC(CC)CCCC (stereo unspecified) |  | inactive |  |  | inactive |  | inactive | inactive |  | inactive | 25.2 µM (active) | inactive | inactive |  |  | inactive |  |  |  |
| O=P(OC(CCl)CCl)(OC(CCl)CCl)OC(CCl)CCl |  | inactive | 100 µM (active) |  | inactive |  | inactive |  | inactive | inactive | 72.3 µM (active) | inactive | inactive | 70.4 µM (active) |  |  |  |  |  |

Reference: PubChem BioAssay (EPA / NIEHS)
